Rows were chosen to be rich in hits. Some 3% of all compounds tested hit in one or more screens of this group.
TRPM1 prom inh – inhibitors of MITF-dependent TRPM1 promoter reporter, primary screen, cell-based, SK-MEL-5, single point, luciferase; SK-MEL-5 TRPM1 promoter luciferase, 24 h; inhibition, % at 12.5 µM; 330,000 compounds, 0.83% hits;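 active = mean inhibition across replicates of 60% or more, whatever share of single replicates reaches that level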
CF NFkB inh – inhibitors of PAF-induced NF-kB signaling, primary screen, cell-based, GFP fluorescence, uHTS; KKLEB NF-kB-GFP reporter, GFP fluorescence overnight; inhibition, % at 5 µM; 360,000 compounds, 0.86% hits; AID 588850, 2011;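 active = at least 50% inhibition at 5 µM, scaled per plate between neutral and stimulator controls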;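 note: PAF is a Pseudomonas aeruginosa culture filtrate used as stimulus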
KKLEB tox – cytotoxicity in KKLEB CF airway cells, primary screen, cytotoxicity control for CF NF-kB inhibitor project, cell-based, uHTS, fluorescence assay plates; activity change (cytotoxicity), % at 5 µM; AID 602141, 2011; KKLEB CF airway cells viability, ATPlite luminescence, overnight; stronger effect = lower value; cells stimulated with P. aeruginosa culture filtrate; 360,000 compounds, 0.36% hits;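 active = corrected activity change at or below -50% at 5 µM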
HIF-2a inh – HIF-2a reporter inhibitors, primary screen, luminescence, 786-0 RCC cells | 360,000 compounds, 0.72% hits | AID 624352, 2012 | inhibition, % at 18.8 µM | 786-0 RCC cells HIF-2a reporter, luciferase luminescence, overnight;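 active = inhibition of the luminescence signal of 40% or more relative to plate controls, in a single-dose primary screen at 18.75 µM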
LMP1 NFkB inh – EBV LMP1-driven NF-kappaB luciferase reporter inhibitors, primary screen, cell-based, luminescence, single point. LMP1-induced NF-kappaB luciferase reporter cells. inhibition, % at 12.5 µM. 350,000 compounds, 0.69% hits. AID 504558, 2011; in the data active = inhibition above about 41%
Peg3 prom inh – Peg3 promoter-driven luciferase inhibitors, primary screen, cell-based, HeLa, luciferase luminescence; HeLa PEG-Prom luciferase reporter, overnight; inhibition, % at 20 µM; 360,000 compounds, 1.7% hits; AID 588405, 2011;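 active = inhibition of at least 50% at 20 µM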
Numbers stand for hits; . = inactive; ? = inconclusive; / = no result shown; ! = a repeat was not active.

SMILES	TRPM1 prom inh	CF NFkB inh	KKLEB tox	HIF-2a inh	LMP1 NFkB inh	Peg3 prom inh
C[C@@H]1CCCCO[C@@H](CN(C)S(=O)(=O)c2cn(C)cn2)[C@@H](C)CN([C@H](C)CO)C(=O)c2cc(N(C)C)ccc2O1	/	.	.	.	.	.
O=C(Nc1cccc(Oc2ccccc2)c1)C1Cc2c(-c3ccccc3)ccnc2O1 (stereo not drawn)	/	.	.	.	/	.
CN(C)CCCNc1c2c(nc3ccccc13)CCC2	.	.	.	.	.	.
C=CCn1c(O)c(N=NC(=S)Nc2ccccc2C)c2cc(S(=O)(=O)N3CCOCC3)ccc21	.	.	.	.	43	.
O=C(Nc1cnn(C23CC4CC(CC(C4)C2)C3)c1)c1cnn2c(C(F)(F)F)cc(-c3ccco3)nc12	75	.	.	.	.	71
C/C(=N\NC(=O)C1COc2ccccc2O1)c1ccc(C)o1 (stereo not drawn)	.	.	.	.	.	.
O=C(/C=C/c1ccc([N+](=O)[O-])s1)N1CCCCC1	89	.	.	.	.	.
CCn1c2ccccc2c2cc(NC(=O)C(C)C)ccc21	.	.	.	.	.	.
Cc1cc(C)nc(NC(=O)CCCC(=O)O)c1	.	.	.	.	.	.
COc1ccc(CCn2c(C)c(C(C)=O)c(C(C)=O)c2C)cc1OC	.	.	.	.	.	.
CC1CCN(c2ncnc3c2cnn3-c2ccccc2)CC1	.	.	.	.	.	.
CC(C)(C)OC(=O)[C@H](Cc1ccccc1)NC(=O)c1nc[nH]c1C(=O)NCCCCCN	.	.	.	.	.	.
CCn1c(CCNC(=O)c2ccc(OC)cc2)nnc1SCc1ccc(Cl)cc1Cl	.	.	.	.	66	.
CS(=O)(=O)N1CCCCC1c1cc(C(=O)NCc2ccc(Cl)c(Cl)c2)no1 (stereo not drawn)	/	.	.	.	/	.
COc1ccc(CCNCC(O)Cn2c3ccccc3c3ccccc32)cc1OC (stereo not drawn)	.	.	.	.	.	111
CCOC(=O)c1c(C)sc2c1N(C(=O)CCl)c1cc(Cl)ccc1S2	82	69	-76	91	.	87
CCC(/C=C1\Sc2ccc(OC)cc2N1CC)=C\c1sc2ccc(OC)cc2[n+]1CCCS(=O)(=O)[O-]	.	.	.	.	.	.
CCN1CCN(Cc2ccc(NC(=O)c3cc(NC(=O)C(=O)c4c[nH]c5ccccc45)cc(OC)c3)cc2C(F)(F)F)CC1	.	.	.	.	.	93.6
Cc1cnc(NC(=O)c2nn(C)cc2[N+](=O)[O-])s1	?	.	.	.	.	94
NC(=O)c1ccsc1NC(=O)CN1CCN(S(=O)(=O)c2ccccc2C(F)(F)F)CC1	.	.	.	.	.	61.0
CCOc1ccc(-n2c(SCC(=O)N3CCc4ccccc43)nnc2-c2c[nH]c3ccccc23)cc1	/	.	.	.	.	.
COc1ccc(C(CCNC(C)c2ccccc2)C(C)C)cc1 (stereo not drawn)	/	.	.	.	/	.
CCCOc1ccc(C(=O)N/N=C/c2c[nH]c3ccc(Br)cc23)cc1	.	.	.	.	.	51
CCOc1cc(/C=C2/C(=N)N3N=C(CC)SC3=NC2=O)ccc1OC(=O)c1ccco1	.	.	.	.	42.7	.
CC(=O)Nc1c([N+](=O)[O-])cc2c3c(cccc13)CC2	/	.	.	.	/	.
SMILES	TRPM1 prom inh	CF NFkB inh	KKLEB tox	HIF-2a inh	LMP1 NFkB inh	Peg3 prom inh
c1ccc(COc2ncnc3c2ncn3CCCN2CCN(Cc3cccc4ccccc34)CC2)cc1	/	.	.	.	.	101.2
CCOC(=O)c1ccc2ncc(C(=O)OCC)c(Nc3ccc(N4CCOCC4)cc3)c2c1	.	65	.	.	.	88
COc1ccc(C(C(=O)Nc2c(C)cccc2C)n2c(=O)c(-c3ccco3)nc3ccccc32)cc1 (stereo not drawn)	/	/	/	.	/	/
O=c1[nH]c2cc(F)ccc2c2ccc(F)cc12	.	.	.	.	.	.
CCC(=O)N1CCCC1(C)C(=O)Nc1ccc2nc(C)ccc2c1 (stereo not drawn)	/	.	.	.	/	.
Cc1ccc2[nH]c(=O)c(CN(CCCN(C)C)C(=S)NCCc3ccccc3)cc2c1	.	.	.	.	.	56.2
CCOC(=O)N=Nc1c2ccccc2c2nc3no[nH]c3nc12	103.2	94.7	-65.2	.	85.8	107.8
CCNC(=O)C1(C)CCCN(CCOc2ccc(OC)cc2)C1 (stereo not drawn)	/	.	.	.	/	.
O=C(CSCC(=O)Nc1nc(-c2ccc3c(c2)OCO3)cs1)Nc1nccs1	.	.	.	.	85.3	.
CCCCC1CCC(C(=O)N(CCC(C)C)c2c(N)n(CCCC)c(=O)[nH]c2=O)CC1 (stereo not drawn)	/	.	.	.	.	98.2
COc1cc(-c2cc3nc(NCCOc4ccccc4)ccn3n2)cc(OC)c1OC	/	.	.	.	/	53.2
CCOc1ccc(NC(=O)CN(C)C2=NS(=O)(=O)c3ccccc32)cc1	/	.	.	.	.	.
O=C(O)c1cccc(NC(=O)c2cn(-c3ccccc3)nc2-c2ccc(F)cc2)c1	.	.	.	.	82	.
CCCCCCCC/C=C\CCCCCCCC(=O)O	.	.	.	.	.	.
CN(C)c1ccc(/C=C/c2cccc[n+]2[O-])cc1	.	.	.	.	.	.
O=C(NC(Cc1ccccc1)C(=O)N1CCN(c2ccc(F)cc2)CC1)c1ccccc1 (stereo not drawn)	/	.	.	.	.	.
O=C(CCl)c1ccc2c(c1)CCN2C(=O)C1CCCCC1	.	.	.	.	.	104.9
Oc1c(N=NC(=S)Nc2ccccc2F)c2ccccc2n1Cc1ccc(F)cc1	.	.	.	.	51.0	.
CC1(c2cccc(Br)c2)NC(=O)N(CC(=O)c2ccc3c(c2)OCO3)C1=O (stereo not drawn)	/	.	.	.	.	.
COc1cccc2sc3cc(C#CC4(O)CCCCC4)ccc3c(=O)c12	.	.	.	.	.	88.7
CCN1CCN(Cc2ccc(NC(=O)c3cc(NC(=O)c4cc(C)on4)cc(OC)c3)cc2C(F)(F)F)CC1	.	.	.	.	.	57.4!
CN(C)CCOCCOc1ccc(Cl)cc1C(C)(C)C	.	.	.	.	.	.
CC(C)n1cnc2c(NCc3ccc(S(N)(=O)=O)cc3)nc(NCc3ccc(S(N)(=O)=O)cc3)nc21	.	.	.	.	.	.
Cc1c(C(=O)N(Cc2ccccc2)C(C)C)oc2ccc(S(=O)(=O)N3CCOCC3)cc12	.	.	.	.	.	51.1
CCOC(=O)O[C@]1(C(=O)COC(=O)CC)CC[C@H]2[C@@H]3CCC4=CC(=O)C=C[C@]4(C)[C@H]3[C@@H](O)C[C@@]21C	.	77	.	.	.	.

Screening data: PubChem BioAssay, several laboratories
